Source: PubChem (National Center for Advancing Translational Sciences (NCATS))
The list is not random: actives were taken first. Their share in the collection is about 9.3%.
Vaccinia Venus – inhibitors of vaccinia virus (Venus reporter). Vaccinia virus Venus reporter expression, fluorescence. Potency, µM (doses to about 36.5 µM), for the others: at the top dose activity change, negative = inhibition, most hits filed as inhibitors. actives 0.46% (n = 330,000). AID 720580; calls by dose curve; tested in A549 cells; note: potency is the fitted concentration of half-maximal effect; nearly all actives have a fitted effect of over 30% in size
HCV inhibitor – HCV inhibition; Huh7.5.1 HCVcc-Cre infection, luciferase reporter, 44 h; Potency, µM (titrated, usually from 41.8 µM), for inactives: at the top dose activity change, negative = inhibition, usual class: inhibitors; actives 3.4% (n = 340,000); AID 651820; note: potency is the fitted concentration of half-maximal effect
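Cells seeded at 1,000/well and cultured 4 h, then compounds added followed by HCVcc-Cre virus (~0.5 moi). After 44 h further culture, luciferase substrate was added, plates held 15 min at room temperature, and luminescence read for 15 sec.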
FMDV inh – foot and mouth disease virus antiviral activity | FMDV antiviral cell-based qHTS | Potency, µM (titrated, usually from 57.9 µM), without a hit: top-dose activity change, negative = inhibition, most hits filed as inhibitors | actives 1.2% (n = 410,000) | AID 1159524; calls by dose curve; tested in HEK293T cells; note: read-out not given here; potency is the fitted concentration of half-maximal effect; nearly all actives have a fitted effect of over 45% in size
Sm TGR inh – inhibitors of Schistosoma mansoni thioredoxin glutathione reductase; Potency, µM (top dose mostly 114 µM), inactives show top-dose activity change, negative = inhibition, actives largely listed as inhibitors; purified TGR, DTNB reduction, TNB absorbance 405 nm; actives 3% (n = 360,000); AID 485364; Q962Y6; note: potency is the fitted concentration of half-maximal effect; nearly all actives have a fitted effect of over 60% in size
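TGR 20 nM + NADPH 100 uM (dispensed conc.), cpd preinc 15 min RT; start with NADPH (500 uM addition) then DTNB (15 mM addition). Kinetic TNB absorbance, 405 nm filter. Four-parameter Hill fit across titration.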
Vaccinia mCherry – inhibitors of vaccinia virus infection (mCherry reporter signal); actives 0.63% (n = 310,000); Potency, µM (highest dose often 36.5 µM), without a hit: at the top dose activity change, negative = inhibition, hits mostly inhibitors; AID 720579; Vaccinia virus mCherry reporter infection, fluorescence; calls by dose curve; tested in A549 cells; note: potency is the fitted concentration of half-maximal effect; nearly all actives have a fitted effect of over 35% in size
HCMV antiviral – inhibitors of human cytomegalovirus; HFF cells, HCMV-luciferase reporter, 72 h; active compounds read low; activity change, negative = inhibition, % at 57.5 µM; actives 4.5% (n = 410,000); AID 1259415; in the data active = activity change below about -60%; inconclusive = no clear call, values can overlap the other calls; inactive = above about -39%
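Compounds were evaluated in HFFs infected with an HCMV luciferase reporter virus (MOI 1 PFU/cell). Luciferase in lysates collected 72 h post infection served as the replication measure.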
An asterisk follows results filed as active; i = inactive; ? = inconclusive; . = no result given; [ ] = remark or other dose. Unless noted, calls come from the whole dose curve; as a rule, active = well fitted curve in the direction sought with a large enough effect; inconclusive = small, poorly fitted or top-dose-only effect, or another doubt; inactive = no such curve, though single readings can be large; an effect the other way counts as inactive or inconclusive. % is set by controls: 0 for no effect and ±100 for the full control effect.

SMILES | Vaccinia Venus | HCV inhibitor | FMDV inh | Sm TGR inh | Vaccinia mCherry | HCMV antiviral
COc1ccc(Cc2nc(C(=O)Nc3ccc(F)cc3)cs2)cc1 | ? | 10µM* | -1% | -8% | -18% | -25
O=C(Nc1ccc(NC(=S)NC(=O)c2ccco2)cc1)c1ccc(Br)cc1 | -10% | . | -22% | . | i | -78*
COc1ccc(C)cc1Nc1c2c(nc3ccccc13)CCC2 | -19% | ? | ? | 4% | ? | -88*
CC(C)(C)n1nnnc1CN1CCC(NC(=O)NC2CCCCC2)CC1 | . | 1% | -21% | -3% | . | -10
O=[N+]([O-])c1ccn(-c2nc(-c3cccs3)cc(C(F)(F)F)n2)n1 | . | ? | -13% | -17% | . | ?
O=[N+]([O-])c1ccc(N2CCN(S(=O)(=O)c3ccccc3)CC2)c2cccnc12 | -14% | -1% | ? | 6%[57.1 µM] | -18% | 6
CCn1nnc(NC(=S)NC(=O)c2ccc(-c3cccc(Cl)c3)o2)n1 | -10% | -11% | -19% | 13µM* | -12% | -4
CC(C)C(=O)N1CCN(c2ccc(NC(=O)c3cccs3)cc2)CC1 | -16% | -1% | -20% | -12% | i | 54
CC(=O)Nc1ccc(S(=O)(=O)Nc2ccc(NC(=O)c3ccco3)cc2)cc1 | -1% | 4% | . | -11% | -13% | -11
O=C(Nc1ccc2c(c1)CCCN2C(=O)c1ccccc1)c1ccccc1Br | . | ? | ? | 10% | . | -70*
O=[N+]([O-])c1cnc(Sc2ccncn2)c([N+](=O)[O-])c1 | ? | . | ? | . | ? | -1
CC(C)COc1ccc(CNC(=S)Nc2ccccc2)cc1Cl | -16% | 10µM* | -7% | 0% | -26% | -26
CCn1nc(C)c(CNC(=O)c2cc(COc3ccccc3SC)on2)c1C | -10% | 13µM* | ? | -3% | -13% | -64*
CCC(=O)OCCNc1cc(Sc2nc3ccccc3[nH]2)c2nonc2c1[N+](=O)[O-] | ? | ? | ? | 0.56µM* | -8% | -11
O=[N+]([O-])c1ccc(O)c(/C=N/Nc2ccccn2)c1 | 5µM* | 2.5µM* | -22% | -6% | 1.8µM* | -102*
Cc1ccc(NC(=O)COc2ccc(Br)cc2CO)cc1 | . | ? | -7% | -2% | . | 42
COc1cc([N+](=O)[O-])ccc1NC(=O)NCC1CCN(Cc2ccc(Cl)cc2)CC1 | ? | 13µM* | -23% | -11% | -28% | 1
N#Cc1ncn(C2OC(CO)C(O)C2O)c1N (configuration not stated) | -15% | . | -12% | . | -7% | 9
O=C(NCc1ccco1)c1ccc2c(c1)C(=O)c1ccccc1-2 | . | ? | 68% | 13µM* | . | 18
O=C(c1cc(-c2ccccc2)nc2ccccc12)N1CCCc2ccccc21 | -12% | 1% | -7% | 0% | -9% | -63*
Cc1c(C(=O)N2CCCCC2c2cccnc2)sc2ncnc(NCc3cccs3)c12 (configuration not stated) | -28% | . | 8% | . | -6% | .
O=C(COc1ccc(Cl)cc1)Nc1cccc(S(=O)(=O)NC2=NCCCCC2)c1 | -22% | ? | -12% | 1% | i | 19
CCOc1ccc(C(=O)CC(NCc2cccs2)C(=O)O)cc1 (configuration not stated) | -11% | ? | ? | 6.3µM* | -14% | 10
N#Cc1sc2nccc(Nc3ccccc3)c2c1N | -18%[7.34 µM] | ? | ? | . | -2%[7.34 µM] | -87*
CC[C@@]1(C(=O)OC)N[C@H](CN(C)C(=O)Nc2ccccc2)[C@@H]2C(=O)N(C)C(=O)[C@@H]21 | -18% | 14% | 4.5µM* | . | -4% | -2
SMILES | Vaccinia Venus | HCV inhibitor | FMDV inh | Sm TGR inh | Vaccinia mCherry | HCMV antiviral
O=S1(=O)CC(N2CCN(CCO)CC2)CN1Cc1ccccc1 (configuration not stated) | 1% | . | -14% | . | i | -10
CN1CCN(c2ccccc2NC(=O)c2sc3ccccc3c2Cl)CC1 | 5% | 13µM* | -22% | 5% | 2% | 41
COc1ccc(-c2csc3ncnc(N4CCN(S(=O)(=O)c5ccc(C)cc5)CC4)c23)cc1 | -15% | 11µM* | -23% | 5% | ? | -39
Cc1ccc2oc(-c3cccc(NC(=O)Cn4cnc5c(=O)n(C)c(=O)n(C)c54)c3)nc2c1 | . | . | . | -16% | . | .
Cc1cc(C)c2c(=O)[nH]c(SCC(=O)c3ccc(F)c(C)c3)nc2n1 | -10% | 20% | -12% | -1% | i | -103*
O=C(COc1ccc(Br)cc1)NC(=S)Nc1ccccc1N1CCOCC1 | -14% | . | 2% | 1% | i | 30
S=C(Nc1ccc2nsnc2c1)N1CCCCC1 | -6% | 7% | 73% | -8% | i | 54
COc1ccccc1CNc1nc(NCc2ccc(C(C)C)cc2)c2sccc2n1 | -24% | . | ? | . | -8% | ?
COc1ccc2cc(CN(Cc3cccnc3)Cc3nnnn3Cc3ccccc3)c(=O)[nH]c2c1 | -22% | 10% | . | 0% | i | 3
O=C(c1c[nH]c2ccccc12)N1CCOCC1 | 1% | 2% | 9% | ? | i | -21
CC(C)C(c1nnnn1Cc1ccc(F)cc1)N1CCC(C(N)=O)CC1 (configuration not stated) | -5% | -1% | 0% | 3% | i | 0
O=C(c1cc2nc(-c3ccccc3)cc(C(F)(F)F)n2n1)N1CCN2CCCC2C1 (configuration not stated) | -21% | 8.9µM* | -23% | -13% | -14% | -36
COc1ccc(OC)c(C(C[N+](=O)[O-])c2c(C)cc3ccccn23)c1 (configuration not stated) | -5% | ? | 22µM* | -34% | -20% | 48
COc1ccccc1C(=O)NC(=S)Nc1ccc(NC(=O)c2cccs2)cc1 | -22% | ? | ? | -29% | -28% | -67*
c1coc(C2OCC3(CO2)COC(c2ccco2)OC3)c1 (configuration not stated) | -5% | 8% | 6% | 7% | i | -23
COCCNC(=O)C(=O)Nc1c2c(nn1-c1ccccc1)CS(=O)(=O)C2 | -14% | . | -10% | 2% | -13% | -3
O=C(CSc1nc2ccccc2o1)Nc1nc2ccccc2s1 | . | -2% | 20% | 4% | . | 29
CCOc1ccc(Oc2ccc(Cl)cc2NC(=O)CCNC(C)=O)cc1 | -9% | -12% | -22% | 1% | i | -66*
O=C(CNC(=O)/C(=C\c1ccc(F)cc1)NC(=O)c1ccccc1)OCc1ccccc1 | 9% | -1% | -18% | 6% | -4% | 2
O=S1(=O)C=C(Sc2nc3ccccc3s2)c2ccccc21 | ? | 5µM* | 5µM* | 2.2µM* | 14µM* | .
C=CCNCCCCOc1ccc(OCc2ccccc2)cc1 | . | ? | 29% | . | . | -69*
